Among the test systems are DU-145 prostate; K-562 leukemia; MALME-3M melanoma; MDA-MB-231 breast; RXF 393 renal; SF-268 CNS; SF-295 CNS; SF-539 CNS; UACC-257 melanoma; M14 melanoma.
What all share (assay): NCI-60 one-dose screen, 48 h (100 = growth as untreated, 0 = no growth, -100 = all killed)
Holding throughout (details): 10 µM unless noted

“And” between values parts separate entries of the source, which are not always exact repeats. Equal values may be shown once. This is part of a sample that, as a whole, favours compounds with a hit. Of some 83,000 tested, about 20% had one in any assay.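 Cells were grown in 96-well plates and exposed to the test compound at a single concentration for 48 hours; results are reported as percent growth, with values below 10 considered active.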 Unmarked numbers belong to inactive results. The source made the active and inactive calls.

As for `CCOC(=O)c1nnn(Cc2cc(=O)oc3c2ccc2ccccc23)c1C`, the growth in the assay with DU-145 prostate was 103%; with K-562 leukemia it was 104%; in the assay on MALME-3M melanoma it was 98.5%; with MDA-MB-231 breast, 98.7%; in the assay on RXF 393 renal, 112%; in the assay on SF-268 CNS, 105%. The growth in the assay on SF-295 CNS was 98.8%; in the assay on SF-539 CNS, 98.8%; with UACC-257 melanoma it was 94%; with M14 melanoma it was 98.1%.
In the case of `NC1=CC(=O)c2cccnc2C1=O`, the growth was -1.98% (active) in the assay on DU-145 prostate; -48.4% (active) with K-562 leukemia; -81.4% (active) in the assay with MALME-3M melanoma; -13.5% (active) in the assay on MDA-MB-231 breast; 15.8% with RXF 393 renal; -0.409% (active) in the assay on SF-268 CNS. Further, the growth in the assay on SF-295 CNS was 22.4%; in the assay on SF-539 CNS it was -89.2% (active); with UACC-257 melanoma, -48.4% (active); with M14 melanoma, -88.6% (active).
Regarding `S=c1nc(CS)[nH]c2ccccc12`, the growth was 108% in the assay with DU-145 prostate; 104% with K-562 leukemia; 86.6% in the assay on MALME-3M melanoma; 82.8% in the assay on MDA-MB-231 breast; 109% in the assay with RXF 393 renal; 92.4% with SF-268 CNS. Moreover, the growth is 94.6% with SF-295 CNS, 94.7% in the assay on SF-539 CNS, 95.9% with UACC-257 melanoma and 98.2% with M14 melanoma.
`CN1CCN(Cc2ccc(NC(=O)c3cccc(C#Cc4c(N)ncc5ccc(F)cc45)c3)cc2C(F)(F)F)CC1`: the growth in the assay with DU-145 prostate is -89.9% (active); in the assay with K-562 leukemia it was -29.5% (active); with MALME-3M melanoma, -54.5% (active); in the assay on MDA-MB-231 breast, -79% (active); in the assay on RXF 393 renal it was -89.6% (active); with SF-268 CNS, -45.8% (active). The growth in the assay on SF-295 CNS is -65.4% (active); in the assay with SF-539 CNS, -94.5% (active); with UACC-257 melanoma, -62.5% (active); in the assay on M14 melanoma, -71% (active).
With `Cn1cc(-c2nc3c(F)cc4[nH]ncc4c3c3c2CCCC3)c(C(F)F)n1`, the growth in the assay with DU-145 prostate is 78.7%; in the assay on K-562 leukemia, 26%; in the assay on MALME-3M melanoma it was 77.1%; with MDA-MB-231 breast it was 60.2%; in the assay with RXF 393 renal, 55%; with SF-268 CNS, 61.7%. The growth with SF-295 CNS was 64.7%; in the assay on SF-539 CNS, 62.3%; in the assay with UACC-257 melanoma it was 90.5%; in the assay on M14 melanoma, 53.4%.
As for `CCOC(=O)C(=Cc1ccc(C#N)cc1)C(=O)OCC`, the growth was 43.8% in the assay on DU-145 prostate; 3.59% (active) in the assay on K-562 leukemia; -10.9% (active) with MALME-3M melanoma; 16.3% with MDA-MB-231 breast; -62.5% (active) in the assay with RXF 393 renal; 28.1% in the assay with SF-268 CNS. Besides, the growth with SF-295 CNS was 95.3%; with SF-539 CNS, -49.9% (active); in the assay on UACC-257 melanoma it was 14.6%; in the assay on M14 melanoma it was 27%.
As to `O=C([C@H]1C[C@H]1c1ccc(S(F)(F)(F)(F)F)cc1)N1CCN(c2cc(Cl)ccc2C(F)(F)F)CC1`, the growth in the assay with DU-145 prostate was 104%; in the assay with K-562 leukemia, 74.2%; in the assay on MALME-3M melanoma, 89.7%; with MDA-MB-231 breast it was 97.2%; in the assay with RXF 393 renal it was 91.8%; with SF-268 CNS, 90.2%. In addition, the growth in the assay on SF-295 CNS was 92.6%; in the assay on SF-539 CNS, 107%; in the assay on UACC-257 melanoma, 94.9%; in the assay on M14 melanoma, 90.7%.
Take `O=[N+]([O-])c1ccc(S(=O)Cc2ccccc2)c([N+](=O)[O-])c1` (stereo not given): the growth in the assay with DU-145 prostate was 79.3% and 70.5%; with K-562 leukemia it was 25.9%; in the assay with MALME-3M melanoma, -61.7% (active) and -33.4% (active); with MDA-MB-231 breast, 74.6% and 82.1%; in the assay on RXF 393 renal, -36.6% (active) and -28.2% (active); with SF-268 CNS it was 86.6% and 88.5%. Further, the growth in the assay with SF-295 CNS is 95.9%; in the assay with SF-539 CNS, 90.7% and 46.3%; with UACC-257 melanoma it was 37% and 69.3%; in the assay with M14 melanoma it was 55.8% and 31.7%.
On to `COc1cc(/C=C(/c2ccccc2)[N+](=O)[O-])c(OC)c2c1OCO2`, for which the growth with DU-145 prostate is -87.4% (active); in the assay with K-562 leukemia, 0.225% (active); in the assay with MALME-3M melanoma, -49.6% (active); in the assay on MDA-MB-231 breast, -47.9% (active); with RXF 393 renal it was -79.8% (active); with SF-268 CNS, 21.1%. For the same molecule, the growth in the assay with SF-295 CNS is 28.8%; in the assay on SF-539 CNS, -90.5% (active); in the assay on UACC-257 melanoma, 17.3%; in the assay with M14 melanoma it was 11.9%.
In the case of `CCOC(=O)c1cnn(CC(O)CC)c1NC(=O)NCc1ccccc1C(F)(F)F` (stereo not given), the growth with DU-145 prostate is 109%; in the assay on K-562 leukemia it was 88.5%; in the assay with MALME-3M melanoma, 103%; with MDA-MB-231 breast it was 105%; in the assay with RXF 393 renal it was 119%; in the assay on SF-268 CNS, 100%. Besides, the growth was 90.7% in the assay on SF-295 CNS, 99.1% in the assay with SF-539 CNS, 103% with UACC-257 melanoma and 88.2% in the assay with M14 melanoma.
For `Nc1ccc(S(=O)(=O)c2ccc(N)cc2)cc1`, the growth was 115% and 113% with DU-145 prostate; 104% and 144% in the assay with K-562 leukemia; 109% and 121% in the assay on MALME-3M melanoma; 108% and 112% with MDA-MB-231 breast; 104% and 108% with RXF 393 renal; 112% and 108% in the assay with SF-268 CNS. The growth is 94.4% in the assay with SF-295 CNS; 103% and 97.6% in the assay on SF-539 CNS; 103% and 93.4% with UACC-257 melanoma; 101% and 97.5% in the assay on M14 melanoma.
As to `FC(F)(F)Sc1ccc(/C=C/c2cc(/C=C/c3ccc(SC(F)(F)F)cc3)n(-c3ccccc3)n2)cc1`, the growth with DU-145 prostate was 108%; in the assay on K-562 leukemia, 91%; in the assay on MALME-3M melanoma, 98.8%; with MDA-MB-231 breast, 89.5%; in the assay on RXF 393 renal it was 113%; with SF-268 CNS, 91%. Moreover, the growth in the assay on SF-295 CNS is 96.6%; with SF-539 CNS it was 98.1%; in the assay with UACC-257 melanoma it was 86.4%; in the assay with M14 melanoma it was 95.2%.

The values above are taken from PubChem BioAssay (NCI).
